# Reference: PubChem BioAssay (NCATS)
# Several values for one entry are separate records, joined by “and”; a condition that tells them apart may be missing. Identical values can stand only once. Results filed as inconclusive are left out. More than one record can exist for a structure, and the calls need not agree. Activity calls are given as the source filed them. Unless noted, the call rests on the fitted dose curve; in most records, active means well fitted curve in the direction sought with a large enough effect; inconclusive means small, poorly fitted or top-dose-only effect, or another doubt; inactive means no such curve, though single readings can be large; an effect the other way counts as inactive or inconclusive.
# How the values were obtained:
# [1] = target: Cytochrome P450 1A2 (Homo sapiens) (UniProt P05177); experiment: qHTS for inhibitors of CYPIA2 against the NCATS DSHEA and TCM libraries (AID 1919976)
# Sequence of Cytochrome P450 1A2 (Homo sapiens) (P05177 whole entry, looked up): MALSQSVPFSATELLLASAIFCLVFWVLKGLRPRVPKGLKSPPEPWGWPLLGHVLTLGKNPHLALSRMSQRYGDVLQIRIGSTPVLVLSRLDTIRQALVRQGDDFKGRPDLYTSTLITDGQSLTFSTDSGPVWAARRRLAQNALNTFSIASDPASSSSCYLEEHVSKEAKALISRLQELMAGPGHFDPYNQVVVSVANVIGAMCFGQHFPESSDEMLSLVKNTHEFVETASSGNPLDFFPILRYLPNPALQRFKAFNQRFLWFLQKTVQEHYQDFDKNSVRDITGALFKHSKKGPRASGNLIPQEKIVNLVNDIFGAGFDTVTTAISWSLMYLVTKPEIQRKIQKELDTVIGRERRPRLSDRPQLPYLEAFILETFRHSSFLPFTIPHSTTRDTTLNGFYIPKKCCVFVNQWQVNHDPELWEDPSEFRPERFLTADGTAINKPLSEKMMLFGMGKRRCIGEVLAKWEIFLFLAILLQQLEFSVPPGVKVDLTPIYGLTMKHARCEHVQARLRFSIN
# Outline: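 Enzyme and pro-luciferin substrate, or substrate alone as no-enzyme background, are pre-incubated with test samples for 15 min at room temperature. NADPH regeneration system (1x final) initiates a 30-45 min dark reaction; luciferase detection reagent follows before luminescence reading.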
# [2] = qHTS Counterscreen for compound interference against the NCATS DSHEA and TCM libraries (AID 1919978); details: firefly luciferase detection reagent interference, luminescence
# Outline: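 Compounds, titrated from 19.5 nM to 39.8 uM final, were pinned onto 1 uM D-luciferin or plain 100 mM potassium phosphate. After 15 min at room temperature, luciferin detection reagent was added for 30 min before the luminescence read.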
# [3] = Dual reporter qHTS for agonist of Pregnane X Receptor (hPXR) against the NCATS DSHEA and TCM libraries: Fluorescence readout (AID 1920058)
# Outline: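 Cells were plated at 2000 per well and allowed to attach for 5 h. Test substances were pinned in and incubated roughly 24 h. CellTiter-Fluor was then added and fluorescence measured after 1 h.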
# [4] = Counterscreen qHTS for small molecule stabilizers of the endoplasmic reticulum resident proteome: GLuc-NoTag assay (AID 1508627)
# Outline: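 Counterscreen line: SH-SY5Y-GLuc-NoTag cells, treated with compound 19 hr before a 4 hr, 100 nM thapsigargin calcium depletion. Secreted Gaussia luciferase in the medium was measured by luminescence after coelenterazine was added (0.07x final), with cells unlysed.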
# [5] = Confirmatory qHTS for small molecule stabilizers of the endoplasmic reticulum resident proteome: Secreted ER Calcium Modulated Protein (SERCaMP) assay (AID 1508628)
# Outline: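 Reporter secretion upon ER calcium depletion (100 nM thapsigargin, 4 h, 37C) is measured as medium luminescence with coelenterazine, after 16 h compound pretreatment of SH-SY5Y-GLuc-SERCaMP cells; primary at three concentrations up to 38.3 uM, follow-up at 11 (up to 76.6 uM).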
# [6] = Cell Viability qHTS for small molecule stabilizers of the endoplasmic reticulum resident proteome (AID 1508629); details: cell viability counter-screen, 100 nM thapsigargin for final 4 h
# [7] = Confirmatory qHTS to identify inhibitors of SARS-CoV-2 cell entry (AID 1645844; calls by dose curve)
# Outline: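 Luminescence entry read-out after 48 h: spike-pseudotyped MLV particles (Wuhan-Hu-1, 19-aa C-terminal truncation) added to compound-pretreated (1 h) HEK293-ACE2 cells; Data were normalised to bald PP and spike PP wells.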
# [8] = VSVG counterscreen qHTS to identify inhibitors of SARS-CoV-2 cell entry (AID 1645847; calls by dose curve)
# Outline: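 Luminescence from a luciferase reporter, normalised to bald particle and VSV-G pseudotyped particle wells, is the read-out. Cells are HEK293 expressing human ACE2, exposed to compound 1 h before a 48 h particle infection at 37 °C.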
# [9] = target: Cytochrome P450 1A2 (Homo sapiens) (UniProt P05177); experiment: p450-cyp1a2 (AID 410; calls by dose curve)
# Outline: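 O-Demethylation of luciferin 6' methyl ether by human CYP1A2 is monitored as luciferase luminescence. Substrate sits at Km (100uM); enzyme is 20nM. Values are scaled to 57 uM furafylline as maximal inhibition.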
# [10] = target: Glucocorticoid receptor (Homo sapiens) (UniProt P04150); experiment: GR-EFC Redistribution (AID 451; calls by dose curve); details: CHO-K1 GR-EFC translocation, beta-gal luminescence, 2 h
# Sequence of Glucocorticoid receptor (Homo sapiens) (P04150 whole entry, looked up, the tested form may be a part): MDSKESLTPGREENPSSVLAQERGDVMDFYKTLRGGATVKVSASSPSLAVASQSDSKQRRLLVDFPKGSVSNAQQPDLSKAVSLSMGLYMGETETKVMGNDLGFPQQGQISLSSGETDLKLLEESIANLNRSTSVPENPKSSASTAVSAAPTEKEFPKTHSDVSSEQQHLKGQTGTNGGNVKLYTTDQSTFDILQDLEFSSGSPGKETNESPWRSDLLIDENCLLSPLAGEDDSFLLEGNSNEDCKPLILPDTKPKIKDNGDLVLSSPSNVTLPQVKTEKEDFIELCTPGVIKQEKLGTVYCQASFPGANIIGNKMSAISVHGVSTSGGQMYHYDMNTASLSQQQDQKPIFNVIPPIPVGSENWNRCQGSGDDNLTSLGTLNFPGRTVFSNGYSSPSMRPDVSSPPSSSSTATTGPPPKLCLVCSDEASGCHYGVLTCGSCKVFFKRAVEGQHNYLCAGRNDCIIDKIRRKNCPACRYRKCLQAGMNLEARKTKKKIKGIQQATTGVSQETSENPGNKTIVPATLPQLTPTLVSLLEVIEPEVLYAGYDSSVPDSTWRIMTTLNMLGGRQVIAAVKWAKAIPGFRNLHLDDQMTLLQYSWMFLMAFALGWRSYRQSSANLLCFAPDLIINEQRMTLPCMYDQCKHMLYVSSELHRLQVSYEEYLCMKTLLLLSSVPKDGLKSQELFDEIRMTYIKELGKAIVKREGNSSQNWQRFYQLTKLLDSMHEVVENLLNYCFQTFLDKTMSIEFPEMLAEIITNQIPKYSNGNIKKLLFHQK
# Outline: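 Translocation of GR-ED fusion to nuclear EA restores b-gal, read by luminescence after 1 h room-temperature detection. Engineered CHO-K1 biosensor cells, 1,000/well, exposed 2 h at 37 C to titrations up to 46 uM final.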
# [11] = target: Mitogen-activated protein kinase 10 (Mus musculus) (UniProt Q61831); experiment: JNK3 AlphaScreen Assay (AID 530; active means well fitted curve in either direction with a large enough effect, not every such curve was filed as active)
# Outline: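 qHTS titrations with 15 min compound pre-incubation before adding ATP (10 uM final). Read-out: AlphaScreen of Ser73-phosphorylated biotin-GST-cJun using HepG2 lysate JNK3 activated by IL-1β and TNFα.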
# [12] = target: 3',5'-cyclic-AMP phosphodiesterase 4B (Homo sapiens) (UniProt Q07343); experiment: qHTS Assay for Inhibitors of PDE-IV (AID 607; active means well fitted activation curve with a large enough effect in the main read-out, with a control signal flat, not every such curve was filed as active)
# Sequence of 3',5'-cyclic-AMP phosphodiesterase 4B (Homo sapiens) (Q07343 whole entry, looked up): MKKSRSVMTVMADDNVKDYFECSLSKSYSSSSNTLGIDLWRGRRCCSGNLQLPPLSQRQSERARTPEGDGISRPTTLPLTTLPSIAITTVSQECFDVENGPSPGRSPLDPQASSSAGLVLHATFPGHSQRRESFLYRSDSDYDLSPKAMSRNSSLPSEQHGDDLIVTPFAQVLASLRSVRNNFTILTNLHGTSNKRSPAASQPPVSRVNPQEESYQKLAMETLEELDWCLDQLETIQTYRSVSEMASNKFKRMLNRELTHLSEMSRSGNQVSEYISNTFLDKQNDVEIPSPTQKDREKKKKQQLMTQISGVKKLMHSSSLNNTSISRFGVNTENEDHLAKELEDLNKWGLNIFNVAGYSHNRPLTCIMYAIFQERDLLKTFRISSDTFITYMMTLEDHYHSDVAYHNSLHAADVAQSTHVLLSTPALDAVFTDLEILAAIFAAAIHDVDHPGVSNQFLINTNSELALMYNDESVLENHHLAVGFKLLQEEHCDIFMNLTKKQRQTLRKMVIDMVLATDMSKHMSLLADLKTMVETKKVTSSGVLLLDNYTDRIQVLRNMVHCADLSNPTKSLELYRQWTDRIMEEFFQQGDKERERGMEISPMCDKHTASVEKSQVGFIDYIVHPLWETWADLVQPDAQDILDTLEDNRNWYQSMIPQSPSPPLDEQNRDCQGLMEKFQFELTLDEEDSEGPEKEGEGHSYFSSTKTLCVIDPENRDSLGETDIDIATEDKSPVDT
# Outline: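 Cell-based read-out of cAMP via a modified cyclic nucleotide-gated channel and membrane potential dye (535/590 nm) in HEK293 cells expressing PDE4 endogenously. Compounds tested up to 22.9 uM final; 100 uM RO 20-1724 reference.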
# [13] = target: Cytochrome P450 2D6 (Homo sapiens) (UniProt P10635); experiment: qHTS Assay for Inhibitors and Substrates of Cytochrome P450 2D6 (AID 891)
# Sequence of Cytochrome P450 2D6 (Homo sapiens) (P10635 whole entry, looked up): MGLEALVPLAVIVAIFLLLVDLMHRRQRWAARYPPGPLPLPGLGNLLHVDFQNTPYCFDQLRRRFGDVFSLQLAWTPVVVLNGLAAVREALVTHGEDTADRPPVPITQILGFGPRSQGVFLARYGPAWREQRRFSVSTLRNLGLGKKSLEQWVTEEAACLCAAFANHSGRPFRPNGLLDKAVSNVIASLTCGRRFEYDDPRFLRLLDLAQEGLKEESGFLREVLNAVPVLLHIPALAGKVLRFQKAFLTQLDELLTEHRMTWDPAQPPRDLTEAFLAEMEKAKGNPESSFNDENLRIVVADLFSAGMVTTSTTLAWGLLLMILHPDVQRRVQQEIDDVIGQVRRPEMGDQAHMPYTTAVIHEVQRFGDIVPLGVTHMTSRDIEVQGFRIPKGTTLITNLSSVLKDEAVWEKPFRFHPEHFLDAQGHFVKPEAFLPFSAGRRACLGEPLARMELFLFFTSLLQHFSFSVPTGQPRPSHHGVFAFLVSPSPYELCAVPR
# Outline: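 Luminescent read-out of luciferin formed by 5 nM human CYP2D6 demethylating 30 uM Luciferin-ME EGE (Km level) over 60 min at room temperature after NADPH regeneration addition. Data normalized to full inhibition by 1.43 uM quinidine.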
# [14] = qHTS Assay for Identification of Small Molecule Antagonists for NFkB Signaling Pathway (AID 895; active means well fitted inhibition curve with a large enough effect in the signal ratio, with a control signal flat, not every such curve was filed as active; the % refers to the signal ratio)
# Outline: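 Beta-lactamase reporter read-out (460 and 530 nm emission ratio, 405 nm excitation, 2 hrs substrate loading RT) after 5 hr stimulation with 10 pM TNF alpha in compound-treated NFkB-bla ME-180 cells in low-serum medium.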
# [15] = qHTS Assay for Identification of Small Molecule Agonists for Thrombopoietin (TPO) Signaling Pathway (AID 917)
# Outline: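 Cell-based luciferase reporter screen. Mouse Ba/F3 line stably expressing human TPO receptor; IL-3 removed overnight before plating. Co-treatment with compound and EC50 TPO (26 pM), 24 hrs at 37 C, then luminescence.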
# [16] = target: Muscarinic acetylcholine receptor M1 (Rattus norvegicus) (UniProt P08482); experiment: qHTS Assay for Antagonists of Acetylcholine Muscarinic M1 Receptor: Kinetic Measurement of Intracellular Calcium Response (AID 943)
# Sequence of Muscarinic acetylcholine receptor M1 (Rattus norvegicus) (P08482 whole entry, looked up): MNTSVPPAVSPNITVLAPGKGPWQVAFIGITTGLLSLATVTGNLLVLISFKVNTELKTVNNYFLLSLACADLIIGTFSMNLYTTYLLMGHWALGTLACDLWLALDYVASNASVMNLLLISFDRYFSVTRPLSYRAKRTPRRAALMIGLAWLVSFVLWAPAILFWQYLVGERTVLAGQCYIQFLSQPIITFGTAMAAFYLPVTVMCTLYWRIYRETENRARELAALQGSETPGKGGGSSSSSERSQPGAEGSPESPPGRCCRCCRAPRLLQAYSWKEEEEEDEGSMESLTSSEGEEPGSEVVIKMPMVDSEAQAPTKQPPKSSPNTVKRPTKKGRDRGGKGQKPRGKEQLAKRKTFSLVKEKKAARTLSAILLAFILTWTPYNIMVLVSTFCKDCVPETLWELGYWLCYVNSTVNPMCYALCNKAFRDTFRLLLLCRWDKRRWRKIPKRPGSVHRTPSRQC
# Outline: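 Antagonism is measured as inhibition of the carbachol-evoked calcium rise in CHO cells transfected with rat M1. Cells are dye-loaded, exposed to compound for 10 min, then stimulated with 100 nM carbachol (EC80).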
# [17] = target: Muscarinic acetylcholine receptor M1 (Rattus norvegicus) (UniProt P08482); experiment: qHTS Assay for Antagonists of Acetylcholine Muscarinic M1 Receptor: Measurement of IP-One Response (AID 944)
# Outline: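 Antagonist mode with rat M1 receptor transfected into CHO cells. Compound is added first for 10 min, carbachol at its EC80 follows for 30 min, and lysis reagents then allow TR-FRET detection of accumulated IP1.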
# Furin (Homo sapiens) = Furin (Homo sapiens) (UniProt P09958); experiment: Furin counterscreen qHTS for Zika virus inhibitors (AID 1347149)
# Sequence of Furin (Homo sapiens) (P09958 whole entry, looked up): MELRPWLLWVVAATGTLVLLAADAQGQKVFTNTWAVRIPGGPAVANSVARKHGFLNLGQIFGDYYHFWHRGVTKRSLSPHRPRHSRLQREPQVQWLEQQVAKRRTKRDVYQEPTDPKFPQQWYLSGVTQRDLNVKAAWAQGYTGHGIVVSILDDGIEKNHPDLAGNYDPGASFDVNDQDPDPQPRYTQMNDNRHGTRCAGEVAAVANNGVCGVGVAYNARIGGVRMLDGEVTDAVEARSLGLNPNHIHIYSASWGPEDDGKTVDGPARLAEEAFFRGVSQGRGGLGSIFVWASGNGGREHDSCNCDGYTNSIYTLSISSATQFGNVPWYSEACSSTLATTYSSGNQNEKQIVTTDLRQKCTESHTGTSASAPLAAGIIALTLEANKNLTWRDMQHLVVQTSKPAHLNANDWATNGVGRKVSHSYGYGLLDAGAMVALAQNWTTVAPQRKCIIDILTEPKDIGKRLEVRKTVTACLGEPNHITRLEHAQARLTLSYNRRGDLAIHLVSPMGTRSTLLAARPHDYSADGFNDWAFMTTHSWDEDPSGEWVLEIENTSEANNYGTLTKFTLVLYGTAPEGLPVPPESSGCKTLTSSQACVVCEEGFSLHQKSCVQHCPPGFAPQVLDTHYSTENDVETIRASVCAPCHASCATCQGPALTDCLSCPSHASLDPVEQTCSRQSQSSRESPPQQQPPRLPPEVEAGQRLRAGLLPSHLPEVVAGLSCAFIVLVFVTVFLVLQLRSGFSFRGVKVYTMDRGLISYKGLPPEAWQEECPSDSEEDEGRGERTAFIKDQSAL
# Outline: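 Counterscreen measures cleavage of 2 microM BOC-RVRR-AMC, below its ~15 microM Km, by 5 nM full-length human furin at pH 7.0 after a 15-min compound preincubation. Inhibition derives from the 15-min fluorescence increase at 37C.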
# [18] = Vero cells viability qHTS for Zika virus inhibitors (AID 1347167)
# Outline: (§1)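 Luminescent ATP readout (CellTiter Glo) after 30 min at 37 degrees C gives viability; cells in DMEM + 4% FBS were treated 24 to 48 hours with compound, following overnight attachment.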
# [19] = HepG2 cells viability qHTS for Zika virus inhibitors (AID 1347168)
# Outline: as §1
structure (smiles),measurement,setting,value
C=C(CO)C(=O)O[C@H]1CC(=C)[C@@H]2C[C@H](O)C(=C)[C@@H]2[C@H]2OC(=O)C(=C)[C@@H]21,Potency,[1],2.51 µM (active)
same,max response,[2],-4.75% (inactive)
same,outcome,[3],inactive
C[C@H]1CCC/C=C/C2C[C@H](O)C[C@H]2[C@H](O)/C=C/C(=O)O1 (stereo not given in full),Potency,[4],inactive
same,Potency,[5],inactive
same,max response,[6],21.4% (inactive)
same,Potency,[7],0.857 µM (active)
same,Potency,[8],0.857 µM (active)
C=CCN1CCC2(C)c3cc(O)ccc3C[C@H]1[C@H]2C,Potency,[9],inactive and 31.6 µM (active)
same,Potency,[10],> 46 µM (inactive)
same,outcome,[11],inactive
same,Potency,[12],inactive
same,Potency,[13],7.94 µM (active) and 631 nM (active)
same,Potency,[14],inactive
same,outcome,[15],inactive
same,Potency,[16],14.1 µM (active)
same,Potency,[17],17.8 µM (active) and 15.8 µM (active)
same,Potency,Furin (Homo sapiens),inactive
same,Potency,[18],inactive
same,Potency,[19],inactive
